# Reference: PubChem BioAssay
# Some of the results follow. Active and inactive are the calls of the source. Unless noted, no stated cut-off is given here; in the data, active means binding response below about 74% or above about 130%; inactive means in between.
# What was measured:
# [1] = biological target: Regulator of G-protein signaling 16 (Homo sapiens) (UniProt O15492); assay: modulators of RGS–Galpha-o binding, primary screen, biochemical, multiplexed beads, flow cytometry, RGS4/7/8/16/19 (AID 1504); conditions: multiplexed bead flow cytometry, measured here: RGS16 interaction, at 10 µM;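 further: fluorescently labeled Galpha-o bound to GDP with aluminium fluoride binding biotinylated RGS beads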
# [2] = biological target: Regulator of G-protein signaling 19 (Homo sapiens) (UniProt P49795); assay: as above; conditions: multiplexed bead flow cytometry, measured here: RGS19 interaction, at 10 µM
# [3] = biological target: Regulator of G-protein signaling 7 (Homo sapiens) (UniProt P49802); assay: as above; conditions: multiplexed bead flow cytometry, measured here: RGS7 interaction, at 10 µM
# [4] = biological target: Regulator of G-protein signaling 8 (Homo sapiens) (UniProt P57771); assay: as above; conditions: multiplexed bead flow cytometry, measured here: RGS8 interaction, at 10 µM
# [5] = disruption of biotin probe capture by avidin, counter-screen for RGS protein interaction modulators, biochemical, flow cytometry, bead-based (AID 1783;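 active means inhibition above 50%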;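 further: median green fluorescence of gated singlet beads compared with DMSO control wells; 0% = DMSO wells and 100% = complete loss of bead fluorescence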); conditions: streptavidin beads, fluorescein-biotin binding; at 10 µM, stronger effect = higher value
# [6] = biological target: Guanine nucleotide-binding protein G(o) subunit alpha (Homo sapiens) (UniProt P09471); assay: RGS8-Galphao binding modulators, confirmation, biochemical, multiplexed bead flow cytometry, single concentration (AID 1836; in the data active means binding response below about 72% or above about 130%; inactive means in between;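 further: Galphao activated as GDP AlF4 complex before binding bead RGS8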); conditions: bead-based flow cytometry RGS8-Galphao binding, fluorescence; at 10 µM; actives lie on both sides
# [7] = biological target: Guanine nucleotide-binding protein G(o) subunit alpha (Homo sapiens) (UniProt P09471); assay: RGS7-Galphao binding modulators, confirmation, biochemical, multiplexed bead flow cytometry, single concentration (AID 1837; in the data active means response below about 75% or above about 130%; inactive means in between;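 further: fluorescent Galphao activated with GDP and aluminum fluoride binding bead-coupled RGS7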); conditions: bead-based flow cytometry RGS7-Galphao binding; at 10 µM; actives lie on both sides
# [8] = biological target: Regulator of G-protein signaling 16 (Homo sapiens) + Guanine nucleotide-binding protein G(o) subunit alpha (Homo sapiens) (UniProt O15492+P09471); assay: modulators of RGS16-Galphao protein binding, confirmation, biochemical, single concentration, multiplexed bead flow cytometry (AID 1838; in the data active means response below about 74% or above about 130%; inactive means in between;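 further: Galphao activated as the GDP aluminium fluoride complex binding bead-coupled RGS16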); conditions: bead-based flow cytometry, at 10 µM, actives lie on both sides
# [9] = biological target: Guanine nucleotide-binding protein G(o) subunit alpha (Homo sapiens) (UniProt P09471); assay: modulators of RGS4-Galphao protein binding, confirmation, biochemical, single concentration, multiplexed bead flow cytometry (AID 1840); conditions: at 10 µM, actives lie on both sides
# [10] = biological target: Guanine nucleotide-binding protein G(o) subunit alpha (Homo sapiens) + Regulator of G-protein signaling 19 (Homo sapiens) (UniProt P09471+P49795); assay: regulators of RGS19-Galphao binding, confirmation, biochemical, single point, multiplexed bead flow cytometry (AID 1841; in the data active means response below about 50% or above about 160%; inactive means in between;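 further: 100% = no compound control and 0% = blank background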); conditions: bead-based flow cytometry RGS19-Galphao binding; at 10 µM; actives lie on both sides
# Sequence of Guanine nucleotide-binding protein G(o) subunit alpha (Homo sapiens) + Regulator of G-protein signaling 19 (Homo sapiens) (P09471 whole entry, looked up): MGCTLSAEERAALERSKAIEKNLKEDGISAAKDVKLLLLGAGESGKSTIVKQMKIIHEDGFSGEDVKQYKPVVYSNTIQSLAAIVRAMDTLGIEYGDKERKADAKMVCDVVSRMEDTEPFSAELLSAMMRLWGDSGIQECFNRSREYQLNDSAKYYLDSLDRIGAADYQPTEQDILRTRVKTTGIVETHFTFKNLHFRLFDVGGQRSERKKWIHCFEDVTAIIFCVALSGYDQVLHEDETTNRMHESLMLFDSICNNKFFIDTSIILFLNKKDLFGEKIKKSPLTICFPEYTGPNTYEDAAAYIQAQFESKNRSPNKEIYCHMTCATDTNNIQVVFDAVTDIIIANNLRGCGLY
# Sequence of Guanine nucleotide-binding protein G(o) subunit alpha (Homo sapiens) + Regulator of G-protein signaling 19 (Homo sapiens) (P49795 whole entry, looked up): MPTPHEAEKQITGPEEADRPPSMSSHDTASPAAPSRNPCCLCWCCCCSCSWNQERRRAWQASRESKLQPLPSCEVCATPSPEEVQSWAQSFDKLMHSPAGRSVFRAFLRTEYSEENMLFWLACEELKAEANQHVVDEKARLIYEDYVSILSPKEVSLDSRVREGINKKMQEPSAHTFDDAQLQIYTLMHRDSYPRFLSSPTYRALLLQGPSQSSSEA
# Sequence of Regulator of G-protein signaling 16 (Homo sapiens) + Guanine nucleotide-binding protein G(o) subunit alpha (Homo sapiens) (O15492 whole entry, looked up): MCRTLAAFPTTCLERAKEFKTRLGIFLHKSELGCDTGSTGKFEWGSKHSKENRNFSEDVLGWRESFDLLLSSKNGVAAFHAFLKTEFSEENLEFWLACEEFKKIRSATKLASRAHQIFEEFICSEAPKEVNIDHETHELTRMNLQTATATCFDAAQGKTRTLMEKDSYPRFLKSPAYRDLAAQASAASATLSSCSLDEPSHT
# Sequence of Regulator of G-protein signaling 16 (Homo sapiens) + Guanine nucleotide-binding protein G(o) subunit alpha (Homo sapiens) (P09471 whole entry, looked up): as the sequence (P09471 whole entry, looked up) above
# Sequence of Guanine nucleotide-binding protein G(o) subunit alpha (Homo sapiens) (P09471 whole entry, looked up): as above
SMILES,RGS16–Galpha-o binding response [1] [%],RGS19–Galpha-o binding response [2] [%],RGS7–Galpha-o binding response [3] [%],RGS8–Galpha-o binding response [4] [%],inhibition [5],binding response (% of control) [6],response (percent of control binding) [7],response (% of control binding) [8],binding response (% of control) [9],response (percent of control binding) [10]
CCCCOC(=O)Cn1c(=N)n(CCN(CC)CC)c2ccccc21,0,-255,165,127,-1.7% (inactive),101% (inactive),95.7% (inactive),101% (inactive),97.5% (inactive),101% (inactive)
CCOC(=O)CSc1nc2c(c(=O)n(Cc3ccccc3Cl)c(=O)n2C)n1C,-55.5,98.5,88.1,78.5,0.8% (inactive),95.8% (inactive),99.8% (inactive),99.1% (inactive),94.7% (inactive),87.7% (inactive)
Oc1ccc(-c2onc3ccc(Cl)cc23)cc1,415,108,110,144,0% (inactive),92.4% (inactive),89.7% (inactive),91.4% (inactive),89% (inactive),79.4% (inactive)
CCN(CC)CCn1cnc2c1c(=O)n(CCOC(=O)c1cc(OC)c(OC)c(OC)c1)c(=O)n2C,147,76.4,13,131,-0.6% (inactive),104% (inactive),103% (inactive),104% (inactive),105% (inactive),108% (inactive)
O=C(CSc1ccc2nnc(-c3ccccc3)n2n1)N1CCCc2ccccc21,413,-1120,207,112,2% (inactive),104% (inactive),101% (inactive),101% (inactive),103% (inactive),108% (inactive)
CCCn1c(C)cc(C(=O)COC(=O)c2c(C)nn(-c3ccccc3)c2C)c1C,-33.9,99.6,81.9,83.8,1.1% (inactive),105% (inactive),104% (inactive),103% (inactive),104% (inactive),110% (inactive)
Cc1ccc(N2C(=O)C3C(c4ccccc4)(C2=O)C3(c2ccccc2)c2ccccc2)cc1 (stereo not drawn),13.2,310,14.4,23.3,-0.7% (inactive),91.8% (inactive),60.8% (active),80.2% (inactive),68.2% (active),75.7% (inactive)
Cc1ccc(Cn2ccc(NC(=O)c3cc(C(C)C)on3)n2)cc1,47.2,-20,43.9,55.8,,,,,,
COc1cc(C2/C(=C(\O)c3ccc4c(c3)CC(C)O4)C(=O)C(=O)N2Cc2ccco2)ccc1O (stereo not drawn),-10.7,178,17.7,12.8,1.5% (inactive),106% (inactive),110% (inactive),109% (inactive),106% (inactive),106% (inactive)
Cc1cc(=O)n2[nH]c(-c3sccc3-n3c(C)ccc3C)cc2n1,44.4,5890,-34.3,61.1,-1.8% (inactive),103% (inactive),86.4% (inactive),95.8% (inactive),89.2% (inactive),80.1% (inactive)
CN(C)S(=O)(=O)Oc1ccccc1C(=O)Nc1ccccc1Cl,100,70.6,223,97.6,-0.2% (inactive),97.3% (inactive),101% (inactive),100% (inactive),98.9% (inactive),83.3% (inactive)
CCOC(=O)NNc1cc(C(F)(F)F)ccn1,148,84.9,66.9,133,-0.7% (inactive),104% (inactive),107% (inactive),104% (inactive),102% (inactive),109% (inactive)
Cc1ccc(C)c(OCC(=O)N2CCN(C(=O)c3ccco3)CC2)c1,24.4,113,89.8,88.5,2.8% (inactive),104% (inactive),104% (inactive),107% (inactive),106% (inactive),110% (inactive)
O=C(CN1CCCCC1)N1c2ccccc2Sc2ccc(C(F)(F)F)cc21,-6.83,241,27.5,22.7,,,,,,
Cn1c(=O)c2c(n(Cc3ccccc3)c1=O)NC(=O)C2CC(=O)N1CCc2ccccc2C1 (stereo not drawn),-1.02,241,13.5,12.1,0.9% (inactive),100% (inactive),112% (inactive),95.4% (inactive),105% (inactive),102% (inactive)
CCN(CC)S(=O)(=O)c1cccc(-c2n[nH]c(=S)n2/N=C/c2ccc(C(=O)OC)cc2)c1,334,35.5,133,124,-1.2% (inactive),77.7% (inactive),113% (inactive),74% (active),91% (inactive),66.1% (inactive)
Cc1ccccc1CS(=O)(=O)CC1(O)CCN(C(=O)c2cccc(C(F)(F)F)c2)CC1,106,115,157,100,2.5% (inactive),104% (inactive),105% (inactive),102% (inactive),105% (inactive),78.9% (inactive)
